Test results taken from the supplement of paper PMC10849652.
About 7,900 targets were measured; listed, in parts, are those with a hit and a random draw of the rest. About 0.6% of all pairs of compound and target were hits. Unmarked numbers belong to inactive results.

What was measured:
Experiment in all cases: log2 fold change, soluble protein after heating vs DMSO (PISA); higher = thermal stabilisation; K562 cells, 10 uM, 30 min; active = over 0.2 and 3.5 SD of the protein, either way, in both replicates (recomputed)
[1] = compound: CS(=O)(=O)c1ccc(-c2cnc(N)c(C(=O)Nc3ccccc3)n2)cc1
Procedure, shortened: (§1)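 Quantification of soluble protein used TMTpro 16plex LC-MS/MS, with channel sums equalised. Samples were the supernatant after 21,000xg for 90 min of pooled aliquots from K562 cells (2×10^6 cells/mL) treated with 10 μM compound for 30 min, heated for 3 min over 48°C-58°C, and extracted in PBS with 0.5% NP-40 at 4°C. Values, from duplicates, describe thermal stability against control samples on a log2 fold-change scale.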

[2] = compound: C[C@@H](Oc1cc(-c2cnn(C3CCNCC3)c2)cnc1N)c1c(Cl)ccc(F)c1Cl [crizotinib]
Procedure, shortened: as §1

[3] = compound: C[C@@H]1COCCN1C2=NC(=NC(=C2)C3(CC3)S(=O)(=O)C)C4=C5C=CNC5=CC=C4
Procedure, shortened: as §1

[4] = compound: C[C@H](C1=CC=C(C=C1)C(=O)NC2=C3C=CNC3=NC=C2)N
Procedure, shortened: as §1

[5] = compound: C[C@H](Nc1ncnc2nc[nH]c12)c1cc2cccc(Cl)c2c(=O)n1-c1ccccc1 [duvelisib]
Procedure, shortened: as §1

[6] = compound: Cc1cc(Nc2cc(CN3CCOCC3)c3nc(C)c(Cc4ccc(Cl)cc4F)n3n2)n[nH]1 [gandotinib]
Procedure, shortened: as §1

[7] = compound: Cc1cc(Nc2cc(N3CCN(C)CC3)nc(Sc3ccc(NC(=O)C4CC4)cc3)n2)n[nH]1 [tozasertib]
Procedure, shortened: as §1

[8] = compound: Cc1cc(SCc2sc(-c3ccc(C(F)(F)F)cc3)nc2C)ccc1OCC(=O)O
Procedure, shortened: as §1

[9] = compound: Cc1ccc(-n2nc(C(C)(C)C)cc2NC(=O)Nc2ccc(OCCN3CCOCC3)c3ccccc23)cc1 [doramapimod]
Procedure, shortened: as §1

[10] = compound: Cc1ccc(C(=O)N(CCCN)[C@@H](c2nc3cc(Cl)ccc3c(=O)n2Cc2ccccc2)C(C)C)cc1 [ispinesib]
Procedure, shortened: as §1

[11] = compound: Cc1ccc(NC(=O)c2ccc(CN3CC[C@H](N(C)C)C3)c(C(F)(F)F)c2)cc1Nc1nccc(-c2cncnc2)n1 [bafetinib]
Procedure, shortened: as §1

[12] = compound: Cc1cccc(CC(=O)N2CCc3c2ccc(-c2cn(C)c4ncnc(N)c24)c3F)n1
Procedure, shortened: as §1

[13] = compound: Cc1cn(-c2cc(NC(=O)c3ccc(C)c(Nc4nccc(-c5cccnc5)n4)c3)cc(C(F)(F)F)c2)cn1 [nilotinib]
Procedure, shortened: as §1

[14] = compound: Cc1nc(Nc2n[nH]c3c2CN(C(=O)N[C@H](CN(C)C)c2ccccc2)C3(C)C)c2sccc2n1
Procedure, shortened: as §1

[15] = compound: Cc1nc(Nc2ncc(C(=O)Nc3c(C)cccc3Cl)s2)cc(N2CCN(CCO)CC2)n1 [dasatinib]
Procedure, shortened: as §1

[16] = compound: Cc1ncc(-c2ccnc(Nc3ccc(S(C)(=O)=O)cc3)n2)n1C(C)C
Procedure, shortened: as §1

[17] = compound: Cn1cc(-c2ccc3c(c2)CCN3C(=O)Cc2cccc(C(F)(F)F)c2)c2c(N)ncnc21
Procedure, shortened: as §1

[18] = compound: Cn1cc(-c2ccc3nnc(C(F)(F)c4ccc5ncccc5c4)n3n2)cn1
Procedure, shortened: as §1

[19] = compound: Cn1cncc1[C@@](N)(c1ccc(Cl)cc1)c1ccc2c(c1)c(-c1cccc(Cl)c1)cc(=O)n2C [tipifarnib]
Procedure, shortened: as §1

[20] = compound: FC(F)(F)c1ccc(/C=C/c2nc(COc3ccc(CCCCn4ccnn4)cc3)co2)cc1 [mubritinib]
Procedure, shortened: as §1

UniProt Q9UNL2, sequence (Q9UNL2 whole entry, looked up): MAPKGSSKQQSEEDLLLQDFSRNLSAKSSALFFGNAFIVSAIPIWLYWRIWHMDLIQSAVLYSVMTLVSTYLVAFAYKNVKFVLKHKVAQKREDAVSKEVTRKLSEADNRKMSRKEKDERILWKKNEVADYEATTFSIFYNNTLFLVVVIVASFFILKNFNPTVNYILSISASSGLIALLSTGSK
UniProt Q96BW9, sequence (Q96BW9 whole entry, looked up): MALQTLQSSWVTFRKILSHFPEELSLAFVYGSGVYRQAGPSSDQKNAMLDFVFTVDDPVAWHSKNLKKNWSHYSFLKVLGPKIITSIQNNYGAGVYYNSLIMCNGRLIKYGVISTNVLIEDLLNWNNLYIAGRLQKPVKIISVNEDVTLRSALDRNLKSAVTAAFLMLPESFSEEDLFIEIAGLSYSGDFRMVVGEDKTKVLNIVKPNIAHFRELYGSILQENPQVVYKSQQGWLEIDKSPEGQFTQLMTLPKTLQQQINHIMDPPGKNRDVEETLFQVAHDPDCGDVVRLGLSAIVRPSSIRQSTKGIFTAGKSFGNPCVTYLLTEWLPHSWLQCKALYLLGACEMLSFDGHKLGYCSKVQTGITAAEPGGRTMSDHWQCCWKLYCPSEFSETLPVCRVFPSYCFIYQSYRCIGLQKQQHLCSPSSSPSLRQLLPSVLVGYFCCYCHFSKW
UniProt Q9Y5X1, sequence (Q9Y5X1 whole entry, looked up): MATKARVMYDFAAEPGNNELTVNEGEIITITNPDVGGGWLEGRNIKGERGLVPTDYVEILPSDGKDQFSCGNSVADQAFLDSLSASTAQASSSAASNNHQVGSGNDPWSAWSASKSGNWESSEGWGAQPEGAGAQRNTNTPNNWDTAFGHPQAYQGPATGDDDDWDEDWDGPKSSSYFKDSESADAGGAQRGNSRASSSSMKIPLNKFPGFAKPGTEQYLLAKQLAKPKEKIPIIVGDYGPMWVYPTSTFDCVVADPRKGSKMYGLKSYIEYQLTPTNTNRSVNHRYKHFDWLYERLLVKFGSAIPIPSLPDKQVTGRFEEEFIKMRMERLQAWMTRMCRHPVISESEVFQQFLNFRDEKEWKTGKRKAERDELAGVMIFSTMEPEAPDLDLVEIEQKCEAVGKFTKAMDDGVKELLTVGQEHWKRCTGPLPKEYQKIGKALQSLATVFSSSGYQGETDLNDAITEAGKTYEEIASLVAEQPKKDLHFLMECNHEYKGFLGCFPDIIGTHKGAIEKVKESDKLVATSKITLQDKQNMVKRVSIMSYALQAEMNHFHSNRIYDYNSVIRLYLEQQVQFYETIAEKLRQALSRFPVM
UniProt P15907, sequence (P15907 whole entry, looked up): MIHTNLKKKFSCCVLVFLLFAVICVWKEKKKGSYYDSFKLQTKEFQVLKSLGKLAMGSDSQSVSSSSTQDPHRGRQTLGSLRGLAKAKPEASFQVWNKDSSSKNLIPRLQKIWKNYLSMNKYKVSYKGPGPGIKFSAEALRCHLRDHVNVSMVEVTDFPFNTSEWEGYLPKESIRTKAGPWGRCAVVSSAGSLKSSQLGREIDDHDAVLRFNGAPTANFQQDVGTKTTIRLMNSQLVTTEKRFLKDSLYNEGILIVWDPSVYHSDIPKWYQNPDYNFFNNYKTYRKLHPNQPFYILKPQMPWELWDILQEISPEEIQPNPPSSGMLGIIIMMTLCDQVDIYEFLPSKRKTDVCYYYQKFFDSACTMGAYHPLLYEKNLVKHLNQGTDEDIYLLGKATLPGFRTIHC
UniProt Q9H5Q4, sequence (Q9H5Q4 whole entry, looked up): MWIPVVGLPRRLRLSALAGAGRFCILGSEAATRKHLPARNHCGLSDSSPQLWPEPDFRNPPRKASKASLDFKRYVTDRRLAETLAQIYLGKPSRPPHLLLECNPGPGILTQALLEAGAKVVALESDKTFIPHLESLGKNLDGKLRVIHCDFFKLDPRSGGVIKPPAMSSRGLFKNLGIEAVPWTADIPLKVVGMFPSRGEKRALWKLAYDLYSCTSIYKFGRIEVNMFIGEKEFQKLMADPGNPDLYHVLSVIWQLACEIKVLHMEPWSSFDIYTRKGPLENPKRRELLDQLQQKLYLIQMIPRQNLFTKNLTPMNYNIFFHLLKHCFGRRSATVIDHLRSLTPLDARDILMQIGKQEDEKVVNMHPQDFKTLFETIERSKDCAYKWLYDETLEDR
UniProt Q92544, sequence (Q92544 whole entry, looked up): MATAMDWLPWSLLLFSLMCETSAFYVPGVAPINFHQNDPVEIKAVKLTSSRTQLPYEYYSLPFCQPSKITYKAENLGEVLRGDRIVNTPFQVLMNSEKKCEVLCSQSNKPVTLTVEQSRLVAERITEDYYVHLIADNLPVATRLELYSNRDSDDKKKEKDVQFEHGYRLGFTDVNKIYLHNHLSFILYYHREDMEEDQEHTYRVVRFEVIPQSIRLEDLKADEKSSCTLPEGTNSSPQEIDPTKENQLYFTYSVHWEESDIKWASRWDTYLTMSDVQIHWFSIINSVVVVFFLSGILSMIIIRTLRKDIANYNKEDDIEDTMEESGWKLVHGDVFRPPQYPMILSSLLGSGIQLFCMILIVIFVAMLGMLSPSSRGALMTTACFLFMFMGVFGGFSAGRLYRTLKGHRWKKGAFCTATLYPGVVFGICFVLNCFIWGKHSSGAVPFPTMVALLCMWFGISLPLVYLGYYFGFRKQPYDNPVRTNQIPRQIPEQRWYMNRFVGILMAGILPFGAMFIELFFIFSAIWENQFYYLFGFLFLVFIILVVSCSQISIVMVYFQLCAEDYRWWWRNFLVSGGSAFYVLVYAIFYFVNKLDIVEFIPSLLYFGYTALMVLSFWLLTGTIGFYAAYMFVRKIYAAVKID
UniProt P35610, sequence (P35610 whole entry, looked up): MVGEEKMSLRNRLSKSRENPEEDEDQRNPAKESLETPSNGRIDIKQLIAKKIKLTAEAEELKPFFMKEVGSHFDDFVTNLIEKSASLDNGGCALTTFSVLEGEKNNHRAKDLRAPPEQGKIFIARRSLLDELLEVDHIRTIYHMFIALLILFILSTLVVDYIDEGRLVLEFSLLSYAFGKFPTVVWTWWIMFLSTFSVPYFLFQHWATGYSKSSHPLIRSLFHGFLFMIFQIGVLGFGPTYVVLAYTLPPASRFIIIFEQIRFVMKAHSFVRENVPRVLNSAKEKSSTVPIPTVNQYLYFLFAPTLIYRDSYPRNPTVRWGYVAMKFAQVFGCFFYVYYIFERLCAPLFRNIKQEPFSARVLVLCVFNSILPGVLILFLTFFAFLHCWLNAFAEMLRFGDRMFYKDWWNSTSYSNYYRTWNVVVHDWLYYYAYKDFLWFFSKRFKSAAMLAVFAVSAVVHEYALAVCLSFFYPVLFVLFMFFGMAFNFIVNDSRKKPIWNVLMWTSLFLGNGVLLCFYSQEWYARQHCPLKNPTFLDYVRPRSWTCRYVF
UniProt Q9Y5W9, sequence (Q9Y5W9 whole entry, looked up): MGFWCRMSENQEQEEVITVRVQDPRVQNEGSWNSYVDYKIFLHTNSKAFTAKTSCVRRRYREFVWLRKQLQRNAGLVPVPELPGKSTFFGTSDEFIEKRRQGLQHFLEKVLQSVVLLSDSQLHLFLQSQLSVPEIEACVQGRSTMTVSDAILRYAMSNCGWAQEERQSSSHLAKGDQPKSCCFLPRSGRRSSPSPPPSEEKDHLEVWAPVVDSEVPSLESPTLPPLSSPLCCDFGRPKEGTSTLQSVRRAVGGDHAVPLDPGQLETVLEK
UniProt Q8IWZ8, sequence (Q8IWZ8 whole entry, looked up): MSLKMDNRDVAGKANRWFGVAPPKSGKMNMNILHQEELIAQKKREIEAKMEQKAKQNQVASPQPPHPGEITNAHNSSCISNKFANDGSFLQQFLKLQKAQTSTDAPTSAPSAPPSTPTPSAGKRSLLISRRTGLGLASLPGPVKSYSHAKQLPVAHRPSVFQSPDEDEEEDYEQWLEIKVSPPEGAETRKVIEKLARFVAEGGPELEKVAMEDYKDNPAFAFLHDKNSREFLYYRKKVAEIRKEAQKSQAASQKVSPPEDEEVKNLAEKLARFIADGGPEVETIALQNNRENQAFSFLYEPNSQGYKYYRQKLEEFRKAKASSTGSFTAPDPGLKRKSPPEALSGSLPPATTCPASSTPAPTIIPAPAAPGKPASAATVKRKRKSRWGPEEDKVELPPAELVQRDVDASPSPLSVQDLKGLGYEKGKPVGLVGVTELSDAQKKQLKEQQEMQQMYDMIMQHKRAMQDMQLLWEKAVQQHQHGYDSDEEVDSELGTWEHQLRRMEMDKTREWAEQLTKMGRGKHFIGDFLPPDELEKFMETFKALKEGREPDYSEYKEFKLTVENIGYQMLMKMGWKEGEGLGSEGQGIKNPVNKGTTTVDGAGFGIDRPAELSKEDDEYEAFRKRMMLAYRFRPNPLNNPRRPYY
UniProt Q08945, sequence (Q08945 whole entry, looked up): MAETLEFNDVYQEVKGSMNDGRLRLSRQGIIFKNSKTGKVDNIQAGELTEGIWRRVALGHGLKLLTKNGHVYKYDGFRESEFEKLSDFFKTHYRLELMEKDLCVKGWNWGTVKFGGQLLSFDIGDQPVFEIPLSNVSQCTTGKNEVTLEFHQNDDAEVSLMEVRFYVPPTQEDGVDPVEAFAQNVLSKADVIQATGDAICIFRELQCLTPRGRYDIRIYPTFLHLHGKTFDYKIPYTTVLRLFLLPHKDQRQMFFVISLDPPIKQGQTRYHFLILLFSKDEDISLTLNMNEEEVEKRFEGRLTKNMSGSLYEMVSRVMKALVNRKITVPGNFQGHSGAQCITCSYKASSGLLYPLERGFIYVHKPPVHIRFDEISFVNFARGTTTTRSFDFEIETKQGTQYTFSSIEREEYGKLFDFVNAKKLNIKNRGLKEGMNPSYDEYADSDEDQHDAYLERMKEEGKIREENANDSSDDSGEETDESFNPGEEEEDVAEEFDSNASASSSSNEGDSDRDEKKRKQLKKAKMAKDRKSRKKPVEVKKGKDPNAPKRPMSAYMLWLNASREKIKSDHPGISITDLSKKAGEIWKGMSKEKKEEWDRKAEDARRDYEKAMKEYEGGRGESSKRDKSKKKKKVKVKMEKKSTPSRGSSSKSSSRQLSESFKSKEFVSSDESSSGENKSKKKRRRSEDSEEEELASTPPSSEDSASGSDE

Target	log2 fold change [1]	log2 fold change [2]	log2 fold change [3]	log2 fold change [4]	log2 fold change [5]	log2 fold change [6]	log2 fold change [7]	log2 fold change [8]	log2 fold change [9]	log2 fold change [10]	log2 fold change [11]	log2 fold change [12]	log2 fold change [13]	log2 fold change [14]	log2 fold change [15]	log2 fold change [16]	log2 fold change [17]	log2 fold change [18]	log2 fold change [19]	log2 fold change [20]
TBC1D5 isoform 2 (UniProt Q92609)	0	-0.24	-0.003	0.084	-0.072	-0.255	0.007	0.142	-0.031	-0.268	-0.126	0.017	-0.076	-0.052	-0.232	0.007	-0.067	-0.005	-0.177	-0.017
SSRP1 (UniProt Q08945)	-0.024	-0.018	0.144	-0.088	0.029	-0.029	0.087	0.072	-0.027	0.048	0.007	0.015	-0.025	-0.175	-0.059	-0.075	0.03	-0.033	0	0.009
TEX264 (UniProt Q9Y6I9)	0.361	0.079	0.064	0.176	0.037	-0.059	0.113	-0.028	0.039	-0.016	0.391	0.007	0.241	0.111	0.265	0.845 (active)	0.047	0.114	-0.006	0.047
SOAT1 (UniProt P35610)	0.066	0.139	0.094	-0.018	0.069	0.079	-0.021	-0.026	0.448 (active)	0.158	0.085	0.011	0.566 (active)	-0.001	0.257	-0.021	0.031	-0.058	0.039	0.096
SMCHD1 (UniProt A6NHR9)	-0.019	-0.065	-0.041	-0.104	0	0.064	0.007	0.104	0.059	-0.149	0.306	0	0.037	-0.011	-0.319	-0.044	-0.061	-0.084	-0.003	-0.136
STARD9 (UniProt Q9P2P6)	0.144	0.141	0.012	0.049	-0.06	0.04	0.013	0.028	0.074	-0.146	0.012	-0.029	0.016	0.157	0.091	0.002	0.076	0.047	0.07	0.129
SNX11 (UniProt Q9Y5W9)	-0.062	-0.76 (active)	-0.021	0.012	-0.486 (active)	-0.378	-0.001	0.14	-0.017	-0.536 (active)	-0.259	0.081	-0.033	-0.108	-0.022	-0.44 (active)	0.077	0.002	0.178	-0.015
SSR3 isoform 2 (UniProt Q9UNL2)	0.021	-0.043	0.05	-0.458 (active)	0.012	0.281	0.003	-0.038	0.034	0.021	-0.064	0.034	-0.006	0.029	0.006	-0.047	0.107	-0.167	0.084	0.049
TM9SF4 (UniProt Q92544)	-0.029	-0.141	0.036	0.04	-0.015	-0.189	0.006	0.044	0.034	-0.143	0.034	0.252 (active)	0.005	0.012	0.127	0.037	-0.021	0.004	-0.061	0.007
ST6GAL1 (UniProt P15907)	-0.064	-0.189	-0.005	0.037	0.073	0.014	0.001	0.018	0.083	0.002	0.001	0.029	0.168	-0.048	0.131	-0.001	0.007	-0.02	0.128	-0.023
TBCD (UniProt Q9BTW9)	-0.069	0.001	0.061	-0.034	0.058	-0.104	0.041	0.009	0.004	-0.032	-0.064	0.029	-0.101	-0.078	-0.086	-0.025	0.007	0.025	-0.038	-0.039
SUGP1 (UniProt Q8IWZ8)	0.021	-0.001	0.015	-0.064	-0.024	-0.077	0.042	0.09	-0.033	0.019	-0.033	0.012	-0.019	-0.058	-0.139	-0.043	0.08	-0.012	-0.007	0.063
TAMM41 isoform 3 (UniProt Q96BW9)	0.064	-0.232 (active)	0.073	-0.016	0.032	-0.04	-0.036	0.05	-0.048	-0.249 (active)	-0.278 (active)	-0.041	-0.112	-0.005	-0.108	0.026	0.037	0.028	-0.043	-0.044
TFB2M (UniProt Q9H5Q4)	-0.013	-0.06	0.096	0.025	0.049	-0.19	0.013	0.033	-0.024	-0.044	-0.046	0.008	-0.043	-0.024	-0.099	0.009	0.012	-0.004	-0.132	-0.039
SNX9 (UniProt Q9Y5X1)	0.013	-0.077	-0.009	0.003	-0.039	-0.054	-0.015	0.115	-0.009	-0.074	-0.015	0.03	-0.06	-0.064	-0.131	0.006	-0.023	-0.008	-0.013	0.009
SLIRP (UniProt Q9GZT3)	-0.046	-0.267	-0.202	0.058	0.029	0.162	-0.075	0.146	-0.045	-0.149	-0.156	-0.099	0.118	-0.027	-0.134	-0.073	0.131	0.075	0.031	-0.044
